Assay results: PMC4336329 (PLoS ONE, 2015)
Screen size: about 310,000 compounds; about 14,000 (4.5%) showed an effect of 50% or more. Effects have a minus sign here. For the sample, strong results were picked, then their nearest neighbours and some compounds at random.
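Further: peak tail current of the secondary pulse compared with the same well before compound.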

The compounds below were run against human ether-à-go-go-related gene (hERG) potassium channel (human, UniProt Q12809) (assay: primary screen, population patch clamp on CHO cells stably expressing hERG; higher = less effect of the substance).
Chain of human ether-à-go-go-related gene (hERG) potassium channel (Q12809 whole entry, looked up): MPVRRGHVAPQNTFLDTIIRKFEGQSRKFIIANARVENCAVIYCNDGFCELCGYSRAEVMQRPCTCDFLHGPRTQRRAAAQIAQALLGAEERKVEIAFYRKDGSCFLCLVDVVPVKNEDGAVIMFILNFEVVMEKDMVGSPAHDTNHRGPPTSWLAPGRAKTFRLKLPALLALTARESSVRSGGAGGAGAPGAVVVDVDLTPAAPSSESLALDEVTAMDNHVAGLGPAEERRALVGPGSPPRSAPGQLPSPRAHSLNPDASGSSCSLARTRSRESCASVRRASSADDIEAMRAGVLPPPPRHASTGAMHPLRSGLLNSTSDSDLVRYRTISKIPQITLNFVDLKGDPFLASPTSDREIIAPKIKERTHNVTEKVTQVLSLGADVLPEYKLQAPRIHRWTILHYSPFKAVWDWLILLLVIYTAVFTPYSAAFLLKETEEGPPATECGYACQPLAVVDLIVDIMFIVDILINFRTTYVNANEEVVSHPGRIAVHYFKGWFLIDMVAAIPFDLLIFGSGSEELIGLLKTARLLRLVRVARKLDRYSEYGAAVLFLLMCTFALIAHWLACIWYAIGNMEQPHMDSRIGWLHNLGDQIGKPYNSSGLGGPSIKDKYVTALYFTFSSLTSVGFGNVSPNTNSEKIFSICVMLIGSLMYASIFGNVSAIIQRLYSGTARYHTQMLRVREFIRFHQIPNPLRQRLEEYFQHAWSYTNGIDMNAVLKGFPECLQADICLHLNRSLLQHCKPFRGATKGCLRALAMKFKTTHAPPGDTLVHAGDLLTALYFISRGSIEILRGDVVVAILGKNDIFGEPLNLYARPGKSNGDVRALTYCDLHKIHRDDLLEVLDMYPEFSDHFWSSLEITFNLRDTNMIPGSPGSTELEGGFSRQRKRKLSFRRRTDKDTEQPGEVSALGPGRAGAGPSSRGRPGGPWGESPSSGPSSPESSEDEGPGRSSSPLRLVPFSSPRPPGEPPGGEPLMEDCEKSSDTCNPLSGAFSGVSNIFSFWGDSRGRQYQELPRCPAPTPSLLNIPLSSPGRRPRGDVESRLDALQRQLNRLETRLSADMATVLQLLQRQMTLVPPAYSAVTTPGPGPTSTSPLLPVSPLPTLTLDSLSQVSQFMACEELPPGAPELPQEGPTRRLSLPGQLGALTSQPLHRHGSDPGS
COCCCN1CC(=O)N2C(c3ccccc3)c3[nH]c4ccccc4c3C[C@H]2C1=O (stereo partly drawn) was tested, and the “hERG current change (%, negative = inhibition) at 10uM” value was -11.3%. CCC(C)(C(=O)NC1CCCCC1)N(CC1CCCO1)C(=O)c1ccccn1 (stereo not drawn) was tested, and the “hERG current change (%, negative = inhibition) at 10uM” value was -63.3%. In the case of COc1cc(CCC(=O)N2CCN(c3cccc(C)c3C)CC2)cc(OC)c1OC, the “hERG current change (%, negative = inhibition) at 10uM” value is reported as -2.88%. With CN(C)CCN(C(=O)c1ccc(S(=O)(=O)N(C)C)cc1)c1nc2cc3c(cc2s1)OCCO3.Cl the “hERG current change (%, negative = inhibition) at 10uM” value was -40.7%. For O=[N+]([O-])c1ccc(CSc2nnc(Cc3ccccc3)n2-c2ccc(F)cc2)cc1, the “hERG current change (%, negative = inhibition) at 10uM” value was -48.7%. In the case of CC1CCCCC1NC(=O)CCCn1c(=S)[nH]c2ccsc2c1=O (stereo not drawn), the “hERG current change (%, negative = inhibition) at 10uM” value is reported as 12.9%. For O=C1CCCCC/C1=N/Nc1ccc(OCc2ccccc2)cc1, the “hERG current change (%, negative = inhibition) at 10uM” value was 17.3%. In the case of COc1ccc(/C=c2\sc3nc(=O)c(C)nn3c2=O)c(OC)c1, the “hERG current change (%, negative = inhibition) at 10uM” value is reported as 23%. Cc1ccc(-n2c(SCC(=O)N3CCOCC3)nnc2-c2ccncc2)cc1C was tested, and the “hERG current change (%, negative = inhibition) at 10uM” value was -10.6%. CSCCC(=O)N1CCCC(CO)(CCCc2ccccc2)C1 (stereo not drawn) was tested, and the “hERG current change (%, negative = inhibition) at 10uM” value was -8.88%. In the case of C=CCSc1nc(N)c(C#N)c(-c2ccc(C)cc2)c1C#N, the “hERG current change (%, negative = inhibition) at 10uM” value is reported as 4.13%. With CSc1ccccc1OCc1cc(C(=O)N2CCC(c3ccncc3)CC2)no1 the “hERG current change (%, negative = inhibition) at 10uM” value was -58.5%. For CC(NC(=O)c1ccc(F)cc1Cl)C1CC2CCC1C2 (stereo not drawn), the “hERG current change (%, negative = inhibition) at 10uM” value was 4.99%. With CCCn1c(SCC(=O)NC2CCCCC2)nnc1-c1ccco1 the “hERG current change (%, negative = inhibition) at 10uM” value was -20.3%. With CCc1cc(Cn2nc(-c3ccccc3)cc2C(=O)O)on1 the “hERG current change (%, negative = inhibition) at 10uM” value was -1.7%. In the case of COc1cccc(NC(=O)[C@H](Cc2ccccc2)NC(=O)[C@@H]2Cc3ccccc3CN2)c1, the “hERG current change (%, negative = inhibition) at 10uM” value is reported as -2.99%. With Fc1ccc(/C=N/Nc2cc(N3CCOCC3)ncn2)cc1 the “hERG current change (%, negative = inhibition) at 10uM” value was 15.4%. In the case of Cc1ccccc1C(=O)NNC(=O)C1CC(=O)N(Cc2ccccc2)C1 (stereo not drawn), the “hERG current change (%, negative = inhibition) at 10uM” value is reported as 2.19%. With CC1CCc2sc(C(=O)NN)cc2C1 (stereo not drawn) the “hERG current change (%, negative = inhibition) at 10uM” value was 21.1%. For O=C(CN1CCN(CCO)CC1)Nc1ccc(Cl)cc1C(=O)c1ccccc1, the “hERG current change (%, negative = inhibition) at 10uM” value was -72.8%. With O=C(Nc1cccc(-c2nc3ccccc3[nH]2)c1)c1ccco1 the “hERG current change (%, negative = inhibition) at 10uM” value was -16.9%. CC1CCCN(CCOCCOc2ccccc2-c2ccccc2)C1.O=C(O)C(=O)O (stereo not drawn) was tested, and the “hERG current change (%, negative = inhibition) at 10uM” value was -72.9%. For O=C(Nc1ccccc1-c1nnn(CC(=O)N2CCCc3ccccc32)n1)c1ccc(Cl)cc1, the “hERG current change (%, negative = inhibition) at 10uM” value was 8.92%. For CSc1ccc(C(=O)N2CCC(CCC(=O)NC3CC3)CC2)cc1, the “hERG current change (%, negative = inhibition) at 10uM” value was -30.8%. For COc1ccc(-c2noc(CSc3nc(N)cc(=O)[nH]3)n2)cc1, the “hERG current change (%, negative = inhibition) at 10uM” value was 0.145%. In the case of COc1ccc(C(CNC(=O)c2cccc(S(=O)(=O)N3CCCC3)c2)N2CCCC2)cc1 (stereo not drawn), the “hERG current change (%, negative = inhibition) at 10uM” value is reported as -22.9%. For Cc1sc(NC(=O)c2ccco2)c(C(c2cccnc2)N2CCN(CCO)CC2)c1C (stereo not drawn), the “hERG current change (%, negative = inhibition) at 10uM” value was -20.9%. CCOc1ccc(C2c3[nH]c4ccccc4c3CCN2Cc2cn(CC)nc2C)cc1 (stereo not drawn) was tested, and the “hERG current change (%, negative = inhibition) at 10uM” value was -63.6%. CCOC(=O)c1c(C)oc2cc(Br)c(O)c(Br)c12 was tested, and the “hERG current change (%, negative = inhibition) at 10uM” value was 8.34%. For Cc1noc(/C=C/Nc2ccc(F)cc2F)c1[N+](=O)[O-], the “hERG current change (%, negative = inhibition) at 10uM” value was 12.1%. With COc1ccc(C(=O)C2CCCN(Cc3cnc(N4CCOCC4)s3)C2)c(OC)c1 (stereo not drawn) the “hERG current change (%, negative = inhibition) at 10uM” value was -46.9%. With O=P(Nc1c(Cl)cccc1Cl)(c1ccccc1)c1nc2c(s1)CCCC2 (stereo not drawn) the “hERG current change (%, negative = inhibition) at 10uM” value was 10%. O=C(CN1N=C(c2ccc(Cl)cc2)CCC1=O)NCCN1CCc2ccccc2C1 was tested, and the “hERG current change (%, negative = inhibition) at 10uM” value was -51.4%. In the case of Cc1cc(=O)[nH]c(SCC(=O)N(CCC#N)c2ccccc2)c1C#N, the “hERG current change (%, negative = inhibition) at 10uM” value is reported as 15.3%. In the case of Cc1ccc(CSCCNC(=O)c2ccc(Cl)c(S(=O)(=O)N3CCOCC3)c2)cc1, the “hERG current change (%, negative = inhibition) at 10uM” value is reported as -40.5%. With COCCN(C(=S)Nc1cccc(Cl)c1C)C(C)c1ccco1 (stereo not drawn) the “hERG current change (%, negative = inhibition) at 10uM” value was -15.4%. CCc1ccc(-n2cc(-c3ccc(F)cc3)[n+]3c2SCCC3)cc1.[Br-] was tested, and the “hERG current change (%, negative = inhibition) at 10uM” value was -71.7%. Cc1ccc(-c2cc(C(=O)Nc3cc(C)on3)c3ccccc3n2)cc1 was tested, and the “hERG current change (%, negative = inhibition) at 10uM” value was 4.13%. For CCCCn1nc(C(=O)NCc2ccccc2CN2CCCC2)c2ccccc2c1=O, the “hERG current change (%, negative = inhibition) at 10uM” value was -64.6%. For Cc1ccccc1SCC(=O)OCC(=O)Nc1ccc(N(C)C)cc1, the “hERG current change (%, negative = inhibition) at 10uM” value was 10.4%. For Cc1sc2ncnc(NCc3ccco3)c2c1C, the “hERG current change (%, negative = inhibition) at 10uM” value was -16.3%. CCn1c(O)c(C=NCc2cccs2)c(=O)[nH]c1=O was tested, and the “hERG current change (%, negative = inhibition) at 10uM” value was -6.15%. For CN1CCC(=O)N([C@H](CO)c2ccccc2)CC1, the “hERG current change (%, negative = inhibition) at 10uM” value was 3.76%. For Cc1ccc(CN2CCN(Cc3ccc(-n4cccn4)cc3)CC2CCO)cc1 (stereo not drawn), the “hERG current change (%, negative = inhibition) at 10uM” value was -78.1%. For COc1ccc(C(CNC(=O)c2oc3ccc(OC)cc3c2C)N2CCCC2)cc1 (stereo not drawn), the “hERG current change (%, negative = inhibition) at 10uM” value was -67.5%. With COC(=O)c1c(N(S(C)(=O)=O)S(C)(=O)=O)sc2c1CCN(c1ncc(C(F)(F)F)cc1Cl)C2 the “hERG current change (%, negative = inhibition) at 10uM” value was 13%. For N#C/C(=C\c1c(N2CCOCC2)nc2ccccn2c1=O)S(=O)(=O)c1ccccc1, the “hERG current change (%, negative = inhibition) at 10uM” value was -63.2%. With c1csc(CNc2ncnc3ccc(-c4ccoc4)cc23)c1 the “hERG current change (%, negative = inhibition) at 10uM” value was -13.4%. With COCCOc1ccc(C(F)(F)F)cc1NC(=O)c1ccccc1 the “hERG current change (%, negative = inhibition) at 10uM” value was -10.9%. CCOc1cc(/C=N/N=C(N)N)ccc1OCc1ccc(Cl)cc1 was tested, and the “hERG current change (%, negative = inhibition) at 10uM” value was -19.9%. For COc1ccc(NC(=O)CN(C)CCOc2ccc(Cl)cc2)cc1OC.O=C(O)C(=O)O, the “hERG current change (%, negative = inhibition) at 10uM” value was -17.4%. For COc1ccc(CNCc2cc(C)c(OC)cc2C)c(OC)c1.O=C(O)C(=O)O, the “hERG current change (%, negative = inhibition) at 10uM” value was -54.9%. In the case of CN(c1ccc(C(=O)N/N=C/c2cccc([N+](=O)[O-])c2)cc1)S(=O)(=O)c1ccccc1, the “hERG current change (%, negative = inhibition) at 10uM” value is reported as 1.88%. O=C(COc1ccc(Br)cc1)Nc1ccc(CN2CCOCC2)cc1 was tested, and the “hERG current change (%, negative = inhibition) at 10uM” value was -40.6%. With CN(CC(=O)Nc1ccccc1C(F)(F)F)C(=O)C1CCN(C(=O)c2ccc(Cl)cc2)CC1 the “hERG current change (%, negative = inhibition) at 10uM” value was -31.8%. CCc1ccc(NC(=O)Cn2c(=O)n(CCC(=O)NC3CCN(Cc4ccccc4)CC3)c(=O)c3ccccc32)cc1 was tested, and the “hERG current change (%, negative = inhibition) at 10uM” value was 1.83%. Cc1cccc(CCNC(=O)CN(C)S(=O)(=O)c2cnc[nH]2)c1 was tested, and the “hERG current change (%, negative = inhibition) at 10uM” value was 4.07%.
